Measurements as given in article PMC10726135, “HNF4α isoforms regulate the circadian balance between carbohydrate and lipid metabolism in the liver”.
Over roughly 18,000 sequences, “log2 normalized intensity” has its median near 0.36; the highest 2% begin near 7.3. Many of the other results were omitted from the sample, so the highest values are more common in it than they were.

These sequences were tested against T1, HNF4alpha8 (COS-7 nuclear extract) (Homo sapiens, UniProt P41235-5 1-452) (assay: protein-binding microarray; COS-7 nuclear extract on double-stranded Agilent 4x180k PBM; binding buffer, salt, pH and temperature not given in the material; high values mean tight binding). Settings: chain copies: 2; label: 3' end of strand 1 on the slide; dsDNA, one strand shown.
T1 sequence: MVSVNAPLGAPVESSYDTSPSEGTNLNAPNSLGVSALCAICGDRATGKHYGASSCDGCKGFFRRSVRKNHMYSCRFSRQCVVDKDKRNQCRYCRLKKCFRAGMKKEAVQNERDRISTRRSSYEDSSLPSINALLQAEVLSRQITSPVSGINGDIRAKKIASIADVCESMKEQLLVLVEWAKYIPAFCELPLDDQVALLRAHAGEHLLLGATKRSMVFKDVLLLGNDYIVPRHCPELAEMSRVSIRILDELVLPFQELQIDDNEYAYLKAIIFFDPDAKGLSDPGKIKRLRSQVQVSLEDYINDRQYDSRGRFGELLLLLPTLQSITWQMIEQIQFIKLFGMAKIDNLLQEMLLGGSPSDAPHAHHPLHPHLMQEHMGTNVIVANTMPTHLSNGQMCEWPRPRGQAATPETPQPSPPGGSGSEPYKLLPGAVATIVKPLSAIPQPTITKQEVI
How it was run: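 Double-stranded oligonucleotides of ~60 nt, representing ~44,000 test sequences in quadruplicate, made up a custom Agilent SurePrint G3 4x180k array. Nuclear extracts from COS-7 cells transiently transfected by CaPO4 with a human HNF4α isoform expression vector were applied, and bound HNF4α was imaged at 2-µm resolution on an Agilent G2565CA scanner. Binding signal refers to the background-corrected, normalized gProcessedSignal output of Agilent software.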

| Sequence | binding signal [log2 normalized intensity] |
| --- | --- |
| TACTTTGGACTGGGGACCTGGTCTGAGATAGCCTAGGGAGATTAGAGTATCGGTCGA | 1.25 |
| TTGGACTCTGCCACTGGTTTGCACACACCAGCCTAGGGAGATTAGAGTATCGGTCGA | 1.94 |
| ATTTATCAAGATGAACTTTGACCCACCTACGCCTAGGGAGATTAGAGTATCGGTCGA | 8.8 |
| GAGTTTAAATGACCTCTGCCCTTCCACCCAGCCTAGGGAGATTAGAGTATCGGTCGA | 5.16 |
| CCCAGTATGAGCGGCGCTGACCCCGGGAGCGCCTAGGGAGATTAGAGTATCGGTCGA | 3.67 |
| CCACTAGAGAGACCGTCCCTGGGTACAACTGCCTAGGGAGATTAGAGTATCGGTCGA | 1.33 |
| TCTGTCTGAGACCACTTAAGCCTGGAATTCGCCTAGGGAGATTAGAGTATCGGTCGA | -0.0786 |
| ACACTGGGCTAGAGGTCTTAATCTTTTTACGCCTAGGGAGATTAGAGTATCGGTCGA | 1.15 |
| AGTCCATGTGTTAAATAATAACACTCCCATGCCTAGGGAGATTAGAGTATCGGTCGA | -0.441 |
| AAGATCATTCCAGGAATGTTCAAGAAGTTCGCCTAGGGAGATTAGAGTATCGGTCGA | 0.0918 |
| GCATTAACATCAACATGGACTTTGAGTCATGCCTAGGGAGATTAGAGTATCGGTCGA | 6.9 |
| CACTTTCCACTCTCTACTGATATGTCCTCCGCCTAGGGAGATTAGAGTATCGGTCGA | 1.83 |
| GCTAGTAAGGAGCTGAGTCATAGTGGACTTGCCTAGGGAGATTAGAGTATCGGTCGA | 4.03 |
| ACACAGGACTTGATCCAGGGCAAAGGTCATGCCTAGGGAGATTAGAGTATCGGTCGA | 7.91 |
| GGCTAGACTTTAACCCCCTTGTCTTCCTCAGCCTAGGGAGATTAGAGTATCGGTCGA | 4.16 |
| ACTTTGACCTTGGCACTGAAGAATGTCTAAGCCTAGGGAGATTAGAGTATCGGTCGA | 2.09 |
| CTTTGACACAGGCGACCTTCGCTCGGCTCGGCCTAGGGAGATTAGAGTATCGGTCGA | 4.27 |
| AGGTGCAAAGTACATATTTACTTACCTTTTGCCTAGGGAGATTAGAGTATCGGTCGA | 3.68 |
| GCCCTTTGCCCTTTGCCCAACCCTCTCCCAGCCTAGGGAGATTAGAGTATCGGTCGA | 6.2 |
| AGATGACCTTTGCCCTTGACTTTTTGTGGGGCCTAGGGAGATTAGAGTATCGGTCGA | 7.72 |
| ATCCCGTGGACTTTGCCTGCCCATCCCGTGGCCTAGGGAGATTAGAGTATCGGTCGA | 4.23 |
| CCTCCTGTGGTAATAAGTTGGTGGACGCTGGCCTAGGGAGATTAGAGTATCGGTCGA | 1.13 |
| CTGCTTCGGCCTTTGACCTCGTGATAACGAGCCTAGGGAGATTAGAGTATCGGTCGA | 5.83 |
| TGTTTGAGTTCCAAAGTCCATGTTCATAACGCCTAGGGAGATTAGAGTATCGGTCGA | 5.66 |
| CAATCAGCCTTAGGTATGCCCCATGGTAAGGCCTAGGGAGATTAGAGTATCGGTCGA | 1.49 |
| CATTTTTTTCCACCCTCCCCTCCCCCTCCTGCCTAGGGAGATTAGAGTATCGGTCGA | 6.32 |
| CTTTAGCACCTTCATCCAAAGATGACCTTTGCCTAGGGAGATTAGAGTATCGGTCGA | 8.24 |

| Sequence | binding signal [log2 normalized intensity] |
| --- | --- |
| TCTGATACATTGGACAACTGTACTTTGGACGCCTAGGGAGATTAGAGTATCGGTCGA | 8.02 |
| ACCCCTCCACTGGACAGCAGCTACATAAGGGCCTAGGGAGATTAGAGTATCGGTCGA | 1.83 |
| ACCTTTATCTGATCAGAAATGTTTGGAATTGCCTAGGGAGATTAGAGTATCGGTCGA | 1.84 |
| CCAGCTAGAAGCAGTGGGACAAAGGTCACAGCCTAGGGAGATTAGAGTATCGGTCGA | 6.82 |
| TCCATCATTTTTCTCTCTTGGACTCTTGGAGCCTAGGGAGATTAGAGTATCGGTCGA | 4.92 |
| CCTCCAGGCCCCAGCCACGCCCTCTAACCCGCCTAGGGAGATTAGAGTATCGGTCGA | 3.33 |
| CAGCATGTCTTCTGACCTTTGGCAATATCTGCCTAGGGAGATTAGAGTATCGGTCGA | 5.1 |
| CTTTAGGACTTTGAACCTTGGGTCTGTAATGCCTAGGGAGATTAGAGTATCGGTCGA | 6.82 |
| TTAGGATGACCTTTAGATTCTTACAGGCAAGCCTAGGGAGATTAGAGTATCGGTCGA | 4.57 |
| AACCTCCTTTGAGATAGCTATGATTATCCTGCCTAGGGAGATTAGAGTATCGGTCGA | -0.867 |
| ATCTGTATCAGCCTGTGACAAAGTCCATCTGCCTAGGGAGATTAGAGTATCGGTCGA | 5.65 |
| CAGCTGTCGTGTGAATAGCACTGACCAGCTGCCTAGGGAGATTAGAGTATCGGTCGA | 0.27 |
| CTGAGACAACACTCAGGATACCTAAGCCCCGCCTAGGGAGATTAGAGTATCGGTCGA | 1.33 |
| TCCTTCTTGCTTAGGATAGGGTCAGTCTTTGCCTAGGGAGATTAGAGTATCGGTCGA | 2.48 |
| ATGTGGTCCTAAGACTAACCTTTGACCATCGCCTAGGGAGATTAGAGTATCGGTCGA | 8.15 |
| TCCAGTGGACATTGGCCCTTTGACCTTTAAGCCTAGGGAGATTAGAGTATCGGTCGA | 8.05 |
| TTCTGCCCCTTGCTCCTGCTTGCTGGCTTTGCCTAGGGAGATTAGAGTATCGGTCGA | 1.35 |
| GTGCTGGTACATAGCAGGGGTTAGGTAAACGCCTAGGGAGATTAGAGTATCGGTCGA | -0.36 |
| CTGGTGTAGTGGGGAGGGCATGGACTTTGGGCCTAGGGAGATTAGAGTATCGGTCGA | 6.38 |
| CTCAAGTGACCTTTGACCTCTGGCCTTTGCGCCTAGGGAGATTAGAGTATCGGTCGA | 10.3 |
| GGTCAAAGGTCAGTTTCTTTAAGACAAGTGGCCTAGGGAGATTAGAGTATCGGTCGA | 5.86 |
| CTATCTGCCTGCAGGAGAGAGCAAAGTCCAGCCTAGGGAGATTAGAGTATCGGTCGA | 8.21 |
| CCCCCTATCCCAAGACATCAATTAACTTGTGCCTAGGGAGATTAGAGTATCGGTCGA | 3.09 |
| CTAGCCCCGCCCAGATGTCTGGCTAAGACCGCCTAGGGAGATTAGAGTATCGGTCGA | 3.43 |
| ATTGGCTTGGCTGTGTCCCTTGACCAAAGGGCCTAGGGAGATTAGAGTATCGGTCGA | 2.62 |
| GCAAAGGTCAGCTCATTCCCTAGGGCTCGGGCCTAGGGAGATTAGAGTATCGGTCGA | -0.991 |
| CAGAAGTCATGTCTCATTGCCCCTTGAGCTGCCTAGGGAGATTAGAGTATCGGTCGA | 3.87 |
